Data as given in PubChem BioAssay (Tox21).
Where “and” joins values, the source holds several entries; their conditions need not be identical. Identical values can stand only once. Results filed as inconclusive are left out. A call without a number means that no potency is given here. Where a structure was tested more than once in an assay, its records may differ in their call. Calls of active or inactive are those of the source. Unless noted, calls come from the whole dose curve; as a rule, active = well fitted curve in the direction sought with a large enough effect in the repeat runs; inconclusive = weak or mixed curves; inactive = no such curve, though single readings can be large; an effect the other way counts as inactive or inconclusive.

Legend:
[1] = qHTS assay to identify small molecule antagonists of the thyroid receptor (TR) signaling pathway (AID 743065); note: nearly all actives have a fitted effect of over 55% in size; note: potency is the fitted concentration of half-maximal effect
How it was run: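 GH3.TRE-Luc rat pituitary cells (two TREs driving luciferase) were dosed with compound, then stimulated with 1 nM T3 (final) for 23.5 h at 37 C. ONE-Glo luminescence was the read-out, with CellTiter-Fluor fluorescence as the cytotoxicity counter-screen.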

[2] = system: thyroid hormone receptor (rat, GH3 cells); experiment: qHTS assay to identify small molecule agonists of the thyroid receptor (TR) signaling pathway (AID 743066; calls by dose curve)
[3] = molecular target: Estrogen receptor (Homo sapiens) (UniProt P03372); experiment: qHTS assay to identify small molecule antagonists of the estrogen receptor alpha (ER-alpha) signaling pathway (AID 743069; active = well fitted curve in the direction sought with a large enough effect in the signal ratio in the repeat runs, not every such curve was filed as active; the % refers to the signal ratio; note: potency is the fitted concentration of half-maximal effect)
Sequence of Estrogen receptor (Homo sapiens) (P03372 whole entry, looked up): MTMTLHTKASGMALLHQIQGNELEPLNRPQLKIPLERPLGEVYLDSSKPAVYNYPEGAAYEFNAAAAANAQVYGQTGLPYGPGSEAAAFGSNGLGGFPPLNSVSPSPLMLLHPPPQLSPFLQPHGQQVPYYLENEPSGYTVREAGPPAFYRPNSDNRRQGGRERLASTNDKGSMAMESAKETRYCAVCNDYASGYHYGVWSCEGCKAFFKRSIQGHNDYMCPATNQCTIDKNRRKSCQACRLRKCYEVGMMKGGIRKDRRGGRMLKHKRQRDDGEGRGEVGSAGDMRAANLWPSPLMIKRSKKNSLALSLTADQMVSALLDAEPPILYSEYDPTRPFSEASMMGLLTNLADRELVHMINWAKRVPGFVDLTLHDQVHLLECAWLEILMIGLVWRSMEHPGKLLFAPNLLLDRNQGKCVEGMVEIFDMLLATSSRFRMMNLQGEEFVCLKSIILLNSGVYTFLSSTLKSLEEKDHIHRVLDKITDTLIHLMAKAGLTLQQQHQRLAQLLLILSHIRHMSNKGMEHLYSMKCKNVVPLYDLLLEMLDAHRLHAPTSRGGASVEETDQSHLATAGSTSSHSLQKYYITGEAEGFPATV
How it was run: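 In this cell-based reporter format, GripTite HEK293 cells harbouring ER-alpha-UAS-bla were grown overnight with 2% charcoal-stripped FBS, dosed with DMSO-dissolved compounds, then challenged with 17beta-estradiol. After 18 hr at 37C, beta-lactamase activity was detected by FRET fluorescence.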

[4] = qHTS assay to identify small molecule antagonists of the estrogen receptor alpha (ER-alpha) signaling pathway - cell viability counter screen (AID 743074; calls by dose curve; note: nearly all actives have a fitted effect of over 45% in size)
[5] = molecular target: Estrogen receptor (Homo sapiens) (UniProt P03372); experiment: qHTS assay to identify small molecule agonists of the estrogen receptor alpha (ER-alpha) signaling pathway (AID 743075; calls by dose curve)
[6] = molecular target: Estrogen receptor (Homo sapiens) (UniProt P03372); experiment: qHTS assay to identify small molecule agonists of the estrogen receptor alpha (ER-alpha) signaling pathway using the BG1 cell line (AID 743079); note: nearly all actives have a fitted effect of over 20% in size; note: potency is the fitted concentration of half-maximal effect
[7] = qHTS assay to identify small molecule antagonists of the estrogen receptor alpha (ER-alpha) signaling pathway using the BG1 cell line (AID 743080; calls by dose curve;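 note: BG1 cells stimulated with 17beta-estradiol alongside compound; series mostly up to about 70 µM; nearly all actives have a fitted effect of over 25% in size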)
How it was run: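 BG1Luc4E2, endogenous ER-alpha, 4xERE-luc; 5 d charcoal-stripped FBS, phenol red free; 24 h plating; cpd + 17beta-estradiol 21.5 h, 37 C/5% CO2; CellTiter-Fluor viability 30 min, then ONE-Glo luciferase 30 min RT.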

[8] = qHTS assay to identify small molecule antagonists of the estrogen receptor alpha (ER-alpha) signaling pathway using the BG1 cell line - cell viability counter screen (AID 743081);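 note: compound given together with 17beta-estradiol as the ER stimulus; nearly all actives have a fitted effect of over 45% in size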; note: potency is the fitted concentration of half-maximal effect
Aromatase (Homo sapiens) = Aromatase (Homo sapiens) (UniProt P11511); experiment: qHTS assay to identify aromatase inhibitors (AID 743083); note: series mostly up to about 70 µM; nearly all actives have a fitted effect of over 55% in size
Sequence of Aromatase (Homo sapiens) (P11511 whole entry, looked up): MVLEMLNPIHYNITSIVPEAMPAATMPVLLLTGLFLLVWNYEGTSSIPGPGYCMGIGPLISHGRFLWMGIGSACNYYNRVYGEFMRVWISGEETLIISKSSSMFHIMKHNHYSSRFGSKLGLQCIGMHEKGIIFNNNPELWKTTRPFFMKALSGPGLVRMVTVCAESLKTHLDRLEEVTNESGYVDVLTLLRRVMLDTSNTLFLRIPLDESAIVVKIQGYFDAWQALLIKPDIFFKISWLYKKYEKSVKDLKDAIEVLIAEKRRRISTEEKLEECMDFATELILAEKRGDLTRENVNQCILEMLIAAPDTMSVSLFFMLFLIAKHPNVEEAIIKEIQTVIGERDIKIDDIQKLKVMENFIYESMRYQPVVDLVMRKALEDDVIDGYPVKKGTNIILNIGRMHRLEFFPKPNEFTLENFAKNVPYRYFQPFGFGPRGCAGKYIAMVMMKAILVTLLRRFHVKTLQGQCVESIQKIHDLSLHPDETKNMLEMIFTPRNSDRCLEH

[9] = qHTS assay to identify aromatase inhibitors - cell viability counter screen (AID 743084);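 note: cells stimulated with testosterone during compound exposure; nearly all actives have a fitted effect of over 55% in size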; note: potency is the fitted concentration of half-maximal effect
[10] = qHTS assay to identify small molecule that activate the aryl hydrocarbon receptor (AhR) signaling pathway - cell viability counter screen (AID 743086); note: nearly all actives have a fitted effect of over 45% in size; note: potency is the fitted concentration of half-maximal effect
How it was run: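 HepG2-AhR-luc (HG2L7.5c1) cells, 4000/well, treated 24 h at 37 C with compound; viability measured as CellTiter-Fluor fluorescence after 30 min in the same wells as the luciferase read.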

[11] = molecular target: Peroxisome proliferator-activated receptor gamma (Homo sapiens) (UniProt P37231); experiment: qHTS assay to identify small molecule agonists of the peroxisome proliferator-activated receptor gamma (PPARg) signaling pathway (AID 743094; active = well fitted activation curve with a large enough effect in the signal ratio in the repeat runs, not every such curve was filed as active; the % refers to the signal ratio)
Sequence of Peroxisome proliferator-activated receptor gamma (Homo sapiens) (P37231 whole entry, looked up): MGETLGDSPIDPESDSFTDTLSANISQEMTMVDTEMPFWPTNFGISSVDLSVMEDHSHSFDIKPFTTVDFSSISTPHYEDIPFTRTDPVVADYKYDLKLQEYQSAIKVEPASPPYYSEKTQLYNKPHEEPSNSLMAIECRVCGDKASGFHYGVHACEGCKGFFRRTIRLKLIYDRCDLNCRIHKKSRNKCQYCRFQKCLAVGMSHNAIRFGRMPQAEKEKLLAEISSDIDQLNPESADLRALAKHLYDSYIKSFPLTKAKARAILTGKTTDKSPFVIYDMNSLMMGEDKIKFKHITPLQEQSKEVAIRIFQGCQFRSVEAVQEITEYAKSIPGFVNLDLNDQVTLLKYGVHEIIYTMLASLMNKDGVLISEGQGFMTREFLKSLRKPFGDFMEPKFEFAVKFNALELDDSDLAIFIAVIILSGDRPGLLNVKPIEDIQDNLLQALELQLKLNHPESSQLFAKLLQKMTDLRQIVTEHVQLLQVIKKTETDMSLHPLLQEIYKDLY
How it was run: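 Reporter activation was scored by fluorescence of cleaved LiveBLAzer B/G substrate (1 h, room temperature) in PPARg-bla HEK293H cells previously treated 17 h at 37C with DMSO-dissolved compounds.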

[12] = molecular target: Peroxisome proliferator-activated receptor gamma (Homo sapiens) (UniProt P37231); experiment: qHTS assay to identify small molecule antagonists of the peroxisome proliferator-activated receptor gamma (PPARg) signaling pathway (AID 743191; calls by dose curve; note: series mostly up to about 63 µM; nearly all actives have a fitted effect of over 30% in size)
How it was run: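 GeneBLAzer PPARg UAS-bla HEK293H cells, 5 h post-plating, exposed to compounds 17 h at 37C. LiveBLAzer B/G FRET substrate added for 1 h at room temperature; beta-lactamase reporter read by fluorescence intensity.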

[13] = qHTS assay to identify small molecule antagonists of the peroxisome proliferator-activated receptor gamma (PPARg) signaling pathway - cell viability counter screen (AID 743194); conditions: Potency: co-treated with 50 nM rosiglitazone; note: nearly all actives have a fitted effect of over 55% in size
How it was run: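 Cytotoxicity counter screen in PPARg-bla HEK293H cells, same wells as reporter assay. Compounds plus 50 nM rosiglitazone (final) for 17 h at 37 C, then viability read by CellTiter-Glo luminescence.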

[14] = qHTS assay for small molecule agonists of the antioxidant response element (ARE) signaling pathway (AID 743202; active = well fitted activation curve with a large enough effect in the signal ratio in the repeat runs, not every such curve was filed as active; the % refers to the signal ratio; note: potency is the fitted concentration of half-maximal effect)
How it was run: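 HepG2 ARE-bla cells; 16 h treatment at 37 C; FRET-based beta-lactamase fluorescence read after 2 h substrate incubation at room temperature.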

[15] = qHTS assay for small molecule agonists of the antioxidant response element (ARE) signaling pathway - cell viability counter screen (AID 743203; calls by dose curve; note: nearly all actives have a fitted effect of over 55% in size; note: potency is the fitted concentration of half-maximal effect)
How it was run: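 Viability counter screen: stably transfected ARE-bla HepG2 line, 16 hrs compound exposure at 37C/5% CO2, ATP-based CellTiter-Glo luminescence measured in the reporter wells.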

[16] = qHTS assay for small molecule activators of the heat shock response signaling pathway (AID 743210; active = well fitted activation curve with a large enough effect in the signal ratio in the repeat runs, with a control signal flat, not every such curve was filed as active; the % refers to the signal ratio;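 note: HeLa cells with beta-lactamase reporter driven by heat shock elements; series mostly up to about 63 µM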)
How it was run: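 Following overnight attachment, HSE-bla HeLa cells received test compounds for 5 h at 37 C; beta-lactamase activity was then detected via FRET substrate fluorescence.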

[17] = qHTS assay to identify small molecule agonists of the peroxisome proliferator-activated receptor delta (PPARd) signaling pathway - cell viability counter screen (AID 743211); note: nearly all actives have a fitted effect of over 55% in size
How it was run: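 Following 5 h plating at 37 C and 5% CO2, PPARd UAS-bla HEK293H cells took up test compounds for 17 h. Viability was quantified by luminescence 30 min after CellTiter-Glo addition at room temperature.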

[18] = qHTS assay for small molecule activators of the heat shock response signaling pathway - cell viability counter screen (AID 743209); note: nearly all actives have a fitted effect of over 50% in size
How it was run: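 Viability of HSE-bla HeLa cells is measured with CellTiter-Glo in the wells already used for the reporter read. Compound exposure lasts 5 h at 37 C, and luminescence is read after 30 min at room temperature.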

[19] = molecular target: Aryl hydrocarbon receptor (Homo sapiens) (UniProt P35869); experiment: qHTS assay to identify small molecule that activate the aryl hydrocarbon receptor (AhR) signaling pathway (AID 743085);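 note: HG2L7.5c1 human HepG2 liver cells with stably integrated DRE-driven firefly reporter; series mostly up to about 70 µM; nearly all actives have a fitted effect of over 15% in size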
Sequence of Aryl hydrocarbon receptor (Homo sapiens) (P35869 whole entry, looked up): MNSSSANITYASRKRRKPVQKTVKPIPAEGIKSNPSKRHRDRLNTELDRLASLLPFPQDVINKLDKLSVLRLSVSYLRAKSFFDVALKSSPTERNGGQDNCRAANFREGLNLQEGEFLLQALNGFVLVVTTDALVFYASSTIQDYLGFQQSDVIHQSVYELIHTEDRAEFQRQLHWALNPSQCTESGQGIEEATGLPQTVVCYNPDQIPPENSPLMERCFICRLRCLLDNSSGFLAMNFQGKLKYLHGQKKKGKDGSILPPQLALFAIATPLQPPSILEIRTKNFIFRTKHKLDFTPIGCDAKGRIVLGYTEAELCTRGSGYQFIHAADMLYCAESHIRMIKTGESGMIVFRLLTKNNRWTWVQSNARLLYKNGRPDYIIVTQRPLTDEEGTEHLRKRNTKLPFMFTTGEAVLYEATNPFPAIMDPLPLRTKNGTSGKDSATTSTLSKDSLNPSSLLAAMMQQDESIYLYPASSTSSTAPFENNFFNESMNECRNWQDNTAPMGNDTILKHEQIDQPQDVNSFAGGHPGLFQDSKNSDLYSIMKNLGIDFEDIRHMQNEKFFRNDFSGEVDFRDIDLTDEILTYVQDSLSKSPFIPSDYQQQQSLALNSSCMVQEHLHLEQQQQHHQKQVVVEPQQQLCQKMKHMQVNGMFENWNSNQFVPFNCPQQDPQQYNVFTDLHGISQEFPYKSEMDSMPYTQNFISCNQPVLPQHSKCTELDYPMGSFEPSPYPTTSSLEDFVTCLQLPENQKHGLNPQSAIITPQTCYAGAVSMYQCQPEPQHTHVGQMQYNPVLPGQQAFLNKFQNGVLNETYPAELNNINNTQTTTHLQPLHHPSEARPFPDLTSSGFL
How it was run: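 Measured in HG2L7.5c1 cells: CellTiter-Fluor signal (30 min incubation, 37C) for viability, then luciferase luminescence (30 min, room temperature). Compound contact time was 24 h at 37C, following a 5 h pre-incubation.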

Row | Compound | Potency [1] | Potency [2] | Potency [3] | Potency [4] | Potency [5] | Potency [6] | Potency [7] | Potency [8] | Potency (Aromatase (Homo sapiens)) | Potency [9] | Potency [10] | Potency [11] | Potency [12] | Potency [13] | Potency [14] | Potency [15] | outcome [16] | Potency [17] | Potency [18] | Potency [19]
1 | CCCN(CCCl)c1c([N+](=O)[O-])cc(C(F)(F)F)cc1[N+](=O)[O-] | inactive | inactive | inactive | inactive | inactive | inactive | inactive | inactive | inactive | inactive | inactive | inactive | inactive | inactive | inactive | inactive | inactive | inactive |  | 
2 | CCC(Cl)CCl (centres undefined) | inactive | inactive | inactive | inactive | inactive | inactive | inactive | inactive | inactive | inactive | inactive | inactive | inactive | inactive | inactive | inactive | inactive | inactive | inactive | 
3 | O=NN1CCNCC1 | inactive | inactive | inactive | inactive | inactive | inactive | inactive | inactive | inactive | inactive | inactive |  | inactive | inactive | inactive | inactive |  | inactive |  | inactive
4 | O=C=Nc1ccc(Cl)cc1 | inactive | inactive | 3.47 µM [inhibitor] (active) | inactive | inactive |  |  | inactive | inactive | inactive | inactive | inactive | inactive | inactive | 43.3 µM (active) | inactive |  | inactive | inactive | 
5 | Cc1ccc(N)cc1C | inactive | inactive | inactive | inactive | inactive | 49 µM (active) | inactive | inactive | inactive | inactive | inactive | inactive |  | inactive | inactive | inactive | inactive | inactive |  | 
6 | CCCCCCC#N | inactive | inactive | inactive | inactive | inactive | inactive | inactive | inactive | inactive | inactive | inactive |  | inactive |  | inactive | inactive | inactive | inactive |  | 
7 | O=Cc1ccc(Cl)cc1Cl | inactive | inactive |  | inactive |  |  |  | inactive | inactive | inactive | inactive | inactive |  | inactive | inactive | inactive | inactive | inactive | inactive | inactive
8 | O=[N+]([O-])c1ccc(F)c([N+](=O)[O-])c1 | 61.7 µM (active) | inactive |  | inactive | inactive |  |  | 18.8 µM (active) and 49 µM (active) | inactive | inactive and 30.9 µM (active) | inactive and 49 µM (active) | inactive |  |  |  | 30.9 µM (active) |  |  |  | inactive
9 | [O-][Cl+]O | inactive | inactive | inactive |  | inactive | inactive | inactive | inactive | inactive | inactive | inactive | inactive | inactive | inactive |  | inactive | inactive | inactive | inactive | inactive
10 | Nc1nc(N)nc(N)n1 | inactive | inactive |  | inactive |  |  |  | inactive | inactive | inactive | inactive | inactive | inactive | inactive | inactive | inactive | inactive | inactive | inactive | inactive
11 | O=[N+]([O-])c1cc(C(F)(F)F)cc([N+](=O)[O-])c1Cl | inactive | inactive |  | inactive | inactive |  | inactive |  | inactive | inactive |  |  | inactive | inactive |  | inactive | inactive | inactive | inactive | inactive
12 | Clc1cccc(SC2CCNCC2)n1 | inactive | inactive |  | inactive | inactive | inactive | inactive | inactive | inactive | inactive | 29.8 µM (active) |  | inactive | inactive | inactive | inactive | inactive | inactive |  | inactive
